The list is not random: actives were taken first. Their share in the collection is about 13%.
WT yeast gro inh: growth inhibition of WT strain, primary screen, mitochondrial fusion inhibitor project, WT and mutant strains, chemical genetic. mitochondrial fusion phenotypic screen. inhibition, % at 10 µM. 190,000 compounds, 2.1% hits; in the data active = inhibition above about 58%; tested in S. cerevisiae
L major viab: Leishmania major promastigote growth inhibition, primary screen; Leishmania major promastigotes, resazurin fluorescence viability; inhibition, % at 10 µM; 200,000 compounds, 9% hits; AID 1063, 2008; in the data active = inhibition above about 50%;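 note: promastigotes grown with compound for 44 hours at 28 °C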
CHOP inh: inhibitors of CHOP promoter induction, primary screen, cell-based, unfolded protein response, luciferase reporter; 220,000 compounds, 3.8% hits; inhibition, % at 10 µM; CHO-K1 CHOP-promoter luciferase, tunicamycin-induced, 15-18 h; AID 2732, 2010;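 active = compounds that reduced the stress-induced luciferase reporter signal by more than about 70% of percent inhibition, limit read from the data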;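 note: 0% = tunicamycin plus vehicle and 100% = wells without tunicamycin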
RAM inhibit: inhibitors of the yeast RAM network, primary screen, dse1pr::URA3 reporter, 5-FOA selection | AID 868, 2007 | inhibition, % at 50 µM | S. cerevisiae dse1pr::URA3 reporter, 5-FOA growth OD615, 2 d; analog-sensitive cbk1-as2 kinase mutant strain | 190,000 compounds, 1.8% hits;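 active = inhibition above a set limit, 3 SD over mean compound inhibition, cut at about 8.4% in these data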;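 note: 0% = DMSO-only wells with no growth and 100% = 10 µM 1-NA-PP1 full growth; inhibition rescues growth on 5-FOA so higher OD means more RAM inhibition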
Lmaj promast 1uM: Leishmania major promastigote growth inhibition, confirmation, 1 µM repeat of primary hits; shares compounds with L major viab; L. major promastigote growth, resazurin fluorescence, 48 h; inhibition, % at 1 µM; 1,100 compounds, 13% hits;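 active = inhibition above about 50% in both repeat tests, limit read from the data; inconclusive = one repeat under the set limit, the other over it; inactive = both repeats under the set limit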
* marks the source's active call; other numbers are inactive results; ? = inconclusive; nt = no result shown.

SMILES	WT yeast gro inh	L major viab	CHOP inh	RAM inhibit	Lmaj promast 1uM
S=c1sc2c(Cl)ncnc2n1-c1ccccc1	-6	87*	-24	0	30
Cc1nn(C)cc1/C=C/C(=O)c1cccs1	-9	15	-21	-1	nt
Cc1[nH]c2c(Cl)cccc2c(=O)c1CN1CCCC1	-5	100*	12	0	93*
Oc1cccc(C(O)CNCc2ccc(-c3ccccc3)cc2)c1 (stereo unspecified)	17	91*	9	1	-10
CC(C)(C)NC(=O)C(c1ccc(F)cc1)N(CCc1ccccc1)C(=O)c1ccn[nH]1 (stereo unspecified)	4	14	24	1	nt
Cc1cccnc1NC(=O)COc1ccc2oc3c(c2c1)CCCC3	19	4	36	0	nt
C=CCOc1ccc2ccccc2c1/C=N/O	-5	51*	4	-1	1
Clc1ncc(Cn2cccn2)s1	-5	-8	15	3	nt
C=CCSC(=S)NC1CCS(=O)(=O)C1 (stereo unspecified)	-14	93*	70*	0	6
CC(C)(C)C1CCc2sc(-c3nnc(CCl)o3)cc2C1 (stereo unspecified)	68*	91*	-15	5	-2
CN(C)c1ccc(/C=C2/C(=O)N(c3ccc([N+](=O)[O-])cc3)N=C2N2CCOCC2)cc1	17	-5	27	1	nt
O=[N+]([O-])c1ccc(SCCO)nc1SCCO	nt	nt	25	nt	nt
CCOC(=O)/C(C#N)=C1/C=C(C)NC(c2ccccc2O)=N1	-12	-4	29	7	nt
Cc1[nH]c2c(ccc3ccccc32)c1C1C(CCN)C1(C)C (stereo unspecified)	35	100*	92*	1	-21
COc1ccc2c3c(cccc13)NN=C2C	nt	101*	nt	nt	98*
CC1CC2(C)Oc3ccccc3CC2C(C)C1CNCCCN(C)C (stereo unspecified)	9	100*	10	0	23
COCC(=O)N/N=C/c1ccc(Sc2nc3ccccc3s2)o1	-2	81*	22	0	-8
Nc1ccc(Oc2ccc([N+](=O)[O-])cc2[N+](=O)[O-])cc1	-3	56*	28	1	7
CCOC(=O)C1(Cc2cccc(OC)c2)CCCN(Cc2nccn2CC)C1 (stereo unspecified)	16	35	29	0	nt
Cc1cc(C)nc(NS(=O)(=O)c2ccc(N=Cc3c(C)[nH]n(-c4ccccc4)c3=O)cc2)n1	12	-2	-6	0	nt
c1ccc(-n2ncc3c(NCCCN4CCOCC4)ncnc32)cc1	10	-4	-5	2	nt
O=C(Cn1cnc([N+](=O)[O-])c1)Nc1cc(Oc2ccc(Cl)cc2Cl)cc([N+](=O)[O-])c1	-12	100*	8	3	62*
Cc1ccc(CN2CCN(Cc3ccc4c(c3)OCCO4)CC2CCO)cc1 (stereo unspecified)	9	48	19	2	nt
CCN(C(=O)c1ccc(C(C)(C)C)cc1)c1nnc(Cn2nnc3ccccc32)s1	46	54*	nt	3	36
CCC(C)/C(C)=N/NC(=O)CNS(=O)(=O)c1ccc([N+](=O)[O-])cc1 (stereo unspecified)	9	2	14	1	nt
SMILES	WT yeast gro inh	L major viab	CHOP inh	RAM inhibit	Lmaj promast 1uM
Cn1c(-c2ccc(-c3ccccc3)cc2)c[nH]c1=S	1	57*	21	1	-4
CC(=O)Oc1cc2c(cc1Cl)C1(CC(c3ccccc3Cl)O2)CC(C)(C)NC(=S)N1 (stereo unspecified)	63*	98*	13	5	-15
CN(C)S(=O)(=O)c1ccc(N2CCCC2)c(C(=O)Nc2nc3ccccc3s2)c1	8	2	-11	4	nt
CCN1C=C(Cc2ccc(OC)cc2)C2=C(C1)C(c1ccc(OC)cc1)C(C#N)=C(N)O2 (stereo unspecified)	-4	100*	-19	1	-3
O=[N+]([O-])c1cc(S(=O)(=O)Nc2ccccc2)ccc1-n1nnc2ccccc21	-15	66*	-11	1	-13
COc1ccc(N(CC(=O)Nc2cccc(N(C)S(C)(=O)=O)c2)S(=O)(=O)c2ccccc2)cc1Cl	3	56*	37	6	-6
N#CC(c1cccc(Cl)c1)c1ccc2c(C(F)(F)F)cc(C(F)(F)F)nc2n1 (stereo unspecified)	81*	100*	102*	4	60*
Oc1ccccc1-c1nc(N2CCCC2)c2ccccc2n1	-2	0	16	0	nt
CCSC1=N/C(=C\c2cccc(F)c2)C(=O)S1	-6	60*	55	-2	-16
Cc1ccc(C2C(C#N)=C3N=C(N)c4ccccc4N3C3=C2C(=O)CCC3)cc1 (stereo unspecified)	nt	nt	-6	nt	nt
Cn1nc(-c2ccc(Cl)cc2)nc2c(=O)n(C)c(=O)nc1-2	-12	50*	nt	-1	81*
CCOC(=O)/C(C#N)=C\c1cccnc1	-12	-4	-1	3	nt
CCCS(=O)(=O)c1c(S(=O)(=O)CCC)c2c3ccccc3ccn2c1C(=O)OC	8	82*	-13	1	0
FC(F)(F)c1ccc(C2NCCc3sccc32)cc1 (stereo unspecified)	-11	93*	10	-1	21
COc1cccc(C(=O)NC2CCN(C(=O)N3c4ccccc4Sc4ccccc43)CC2)c1	53	71*	35	7	-3
CCOC(=O)C1CCN(C(=S)Nc2cc(OC)c(OC)cc2C(=O)OC)CC1	14	61*	12	1	8
CC1(C)CC2(CC(c3ccccc3F)c3cc(Cl)c(O)cc3O2)NC(=S)N1 (stereo unspecified)	28	83*	18	1	-14
CCOc1cc(/C=N/NC(=O)c2cccnc2)ccc1OC(=O)c1ccco1	-9	1	9	0	nt
N#C/C(C(=O)N1CCCCC1)=C1/N=C(N)c2ccccc21	-3	61*	8	1	-5
COc1cccc(N2CCN(C3CC(=O)N(c4ccc(C)c(Cl)c4)C3=O)CC2)c1 (stereo unspecified)	0	-10	55	2	nt
CC1(CCc2ccccc2)NC(=S)N(c2ccccc2)N1 (stereo unspecified)	9	70*	-10	0	-11
CCN(Cc1ccncc1)Cc1c(O)ccc2cc(Br)ccc12	-4	-2	-4	0	nt
COc1ccc(C(=O)/C(C#N)=N/Nc2ccccc2[N+](=O)[O-])cc1	-1	5	22	2	nt
CCOc1ccccc1NC(=O)C(=O)N/N=C/c1cc(Br)ccc1O	-4	100*	61	3	-38
Cc1ccc([N+](=O)[O-])c(C(=O)N/N=C/c2cccs2)c1	nt	nt	1	nt	nt
CCOP(=O)(c1ccccc1)c1nc(-c2ccccc2C)oc1N1CCCCC1 (stereo unspecified)	1	50*	91*	1	-16
Cc1cc(C)c(/C=N/n2c(C)cc(C)c(C#N)c2=O)c(C)c1	23	73*	34	-1	20
CCOC(=O)c1ccc(N=c2sc(C(=O)OC)cc(=O)n2C2CC2)cc1	-18	11	52	2	nt
Cc1ccc(-c2cn3cccnc3n2)cc1NC(=O)c1ccc(Br)o1	nt	39	55	0	nt
COc1ccccc1-c1cc(C(F)(F)F)n2ncc(S(=O)(=O)c3ccccc3)c2n1	1	2	61	1	nt
